# A number with no mark means an inactive call. Inconclusive results are not listed. A call without a number means that no potency is given here. Calls of active or inactive are those of the source. Calls follow the shape of the dose curve; as a rule, active = well fitted curve in the direction sought with a large enough effect; inconclusive = small, poorly fitted or top-dose-only effect, or another doubt; inactive = no such curve, though single readings can be large; an effect the other way counts as inactive or inconclusive.
# Columns and labels:
# [1] = Primary redox qHTS assay for identification of artifact compounds. (AID 1845223)
# Procedure, shortened: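 Redox-cycling detection via DTT (250 uM final) oxidation coupled to Amplex Red (25 uM)/HRP (250 mU/mL) in HBSS. 15 min preincubation plus 30 min after DTT, room temperature. Ex/Em 525/598 nm; 4-parameter Hill fit against DMSO and 10 uM DA3003.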
# [2] = molecular target: Cytochrome P450 3A4 (Homo sapiens) (UniProt P08684); test: qHTS for inhibitors of CYP3A4 against the NCATS DSHEA and TCM libraries (AID 1919971);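 also: inhibition lowers luminescence from luciferin made by CYP3A4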
# Chain of Cytochrome P450 3A4 (Homo sapiens) (P08684 whole entry, looked up, canonical isoform): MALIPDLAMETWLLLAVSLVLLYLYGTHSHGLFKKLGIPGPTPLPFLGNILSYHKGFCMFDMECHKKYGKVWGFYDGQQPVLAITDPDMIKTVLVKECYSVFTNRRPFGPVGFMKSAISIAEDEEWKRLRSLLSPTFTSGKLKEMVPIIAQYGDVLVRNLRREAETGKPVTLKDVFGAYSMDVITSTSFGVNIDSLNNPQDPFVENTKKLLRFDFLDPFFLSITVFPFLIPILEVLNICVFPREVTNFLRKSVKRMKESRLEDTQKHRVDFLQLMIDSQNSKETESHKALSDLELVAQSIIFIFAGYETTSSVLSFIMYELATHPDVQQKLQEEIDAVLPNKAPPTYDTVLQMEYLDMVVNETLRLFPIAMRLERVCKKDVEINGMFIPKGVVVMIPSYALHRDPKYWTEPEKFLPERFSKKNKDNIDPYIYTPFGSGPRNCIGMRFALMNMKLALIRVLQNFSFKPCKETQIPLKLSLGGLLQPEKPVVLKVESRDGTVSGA
# Procedure, shortened: (§1)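 Concentration-response screening with isoform-matched pro-luciferin substrates. The CYP reaction was initiated by NADPH regenerating solution and ran 30-45 min in darkness at room temperature.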
# [3] = molecular target: Cytochrome P450 2C9 (Homo sapiens) (UniProt P11712); test: qHTS for inhibitors of CYP2C9 against the NCATS DSHEA and TCM libraries (AID 1919973); also: potency is read from the fitted curve at half-maximal effect
# Chain of Cytochrome P450 2C9 (Homo sapiens) (P11712 whole entry, looked up): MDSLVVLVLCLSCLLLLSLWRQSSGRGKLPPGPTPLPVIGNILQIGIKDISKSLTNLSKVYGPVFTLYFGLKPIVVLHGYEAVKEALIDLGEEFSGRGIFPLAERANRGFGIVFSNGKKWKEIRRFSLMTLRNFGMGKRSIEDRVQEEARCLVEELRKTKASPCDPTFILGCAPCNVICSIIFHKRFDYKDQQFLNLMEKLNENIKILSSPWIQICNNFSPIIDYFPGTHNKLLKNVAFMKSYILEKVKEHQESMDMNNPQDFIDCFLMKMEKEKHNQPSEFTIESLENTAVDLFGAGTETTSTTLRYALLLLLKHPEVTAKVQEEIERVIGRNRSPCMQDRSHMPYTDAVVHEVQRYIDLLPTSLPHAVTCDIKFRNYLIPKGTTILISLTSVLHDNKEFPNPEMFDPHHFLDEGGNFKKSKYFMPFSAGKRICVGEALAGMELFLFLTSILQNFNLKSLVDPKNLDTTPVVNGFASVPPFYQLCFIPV
# Procedure, shortened: as §1
# [4] = molecular target: Cytochrome P450 2C19 (Homo sapiens) (UniProt P33261); test: qHTS for inhibitors of CYP2C19 against the NCATS DSHEA and TCM libraries (AID 1919974);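 also: luminescence from luciferin released by CYP2C19 oxidation of a pro-luciferin substrate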
# Chain of Cytochrome P450 2C19 (Homo sapiens) (P33261 whole entry, looked up): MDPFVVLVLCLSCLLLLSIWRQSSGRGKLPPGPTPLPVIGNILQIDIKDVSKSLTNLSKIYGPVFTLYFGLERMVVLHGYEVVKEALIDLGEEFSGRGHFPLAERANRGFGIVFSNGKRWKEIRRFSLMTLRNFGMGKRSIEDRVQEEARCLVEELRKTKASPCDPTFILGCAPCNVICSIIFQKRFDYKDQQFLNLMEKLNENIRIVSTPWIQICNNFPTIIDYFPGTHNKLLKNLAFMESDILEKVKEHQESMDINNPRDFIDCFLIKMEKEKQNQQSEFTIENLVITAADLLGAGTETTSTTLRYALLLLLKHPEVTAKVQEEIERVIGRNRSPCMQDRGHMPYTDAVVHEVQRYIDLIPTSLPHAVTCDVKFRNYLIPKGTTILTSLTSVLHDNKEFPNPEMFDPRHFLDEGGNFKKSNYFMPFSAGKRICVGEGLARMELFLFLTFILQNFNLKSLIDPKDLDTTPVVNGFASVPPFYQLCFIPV
# Procedure, shortened: as §1
# [5] = KB-3-1 P-gp reporter qHTS against the NCATS DSHEA and TCM libraries (AID 1919975)
# Procedure, shortened: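 Cell viability by CellTiter-Glo luminescence following ~72 h compound exposure (concentration-response). Uses parental, non-P-gp-overexpressing KB-3-1 line, 500 cells/well in DMEM/10% FBS, attached ~4 h before dosing.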
# [6] = molecular target: Cytochrome P450 1A2 (Homo sapiens) (UniProt P05177); test: qHTS for inhibitors of CYPIA2 against the NCATS DSHEA and TCM libraries (AID 1919976);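 also: light from luciferin formed by CYP1A2 from a pro-luciferin substrate; series mostly up to about 37 µM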
# Chain of Cytochrome P450 1A2 (Homo sapiens) (P05177 whole entry, looked up): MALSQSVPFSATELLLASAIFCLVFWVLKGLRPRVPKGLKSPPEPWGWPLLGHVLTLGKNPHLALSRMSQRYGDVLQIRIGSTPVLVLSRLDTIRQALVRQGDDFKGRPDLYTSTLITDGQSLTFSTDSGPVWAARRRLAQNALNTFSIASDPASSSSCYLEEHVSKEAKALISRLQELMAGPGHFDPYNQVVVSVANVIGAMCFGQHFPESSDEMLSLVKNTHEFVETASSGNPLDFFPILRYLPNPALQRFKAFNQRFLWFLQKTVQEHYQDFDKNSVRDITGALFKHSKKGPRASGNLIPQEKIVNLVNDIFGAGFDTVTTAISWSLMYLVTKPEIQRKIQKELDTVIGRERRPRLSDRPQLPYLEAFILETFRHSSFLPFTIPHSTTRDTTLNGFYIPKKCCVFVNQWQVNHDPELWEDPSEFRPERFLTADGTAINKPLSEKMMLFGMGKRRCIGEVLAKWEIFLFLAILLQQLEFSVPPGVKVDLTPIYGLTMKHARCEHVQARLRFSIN
# Procedure, shortened: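 Enzyme and pro-luciferin substrate, or substrate alone as no-enzyme background, are pre-incubated with test samples for 15 min at room temperature. NADPH regeneration system (1x final) initiates a 30-45 min dark reaction; luciferase detection reagent follows before luminescence reading.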
# [7] = qHTS Counterscreen for compound interference against the NCATS DSHEA and TCM libraries (AID 1919978); conditions: firefly luciferase detection reagent interference, luminescence;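 also: compounds preincubated with 1 µM D-luciferin or buffer before detection reagent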
# Procedure, shortened: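 With 1 uM D-luciferin or phosphate buffer only, compounds at final 19.5 nM–39.8 uM were incubated for 15 min at room temperature. Luciferase detection reagent was then added, and luminescence was measured after a further 30 min at room temperature.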
# [8] = Dual reporter qHTS for agonist of Pregnane X Receptor (hPXR) against the NCATS DSHEA and TCM libraries: Fluorescence readout (AID 1920058)
# Procedure, shortened: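 Cells were plated at 2000 per well and allowed to attach for 5 h. Test substances were pinned in and incubated roughly 24 h. CellTiter-Fluor was then added and fluorescence measured after 1 h.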
# [9] = molecular target: Nuclear receptor subfamily 1 group I member 2 (Homo sapiens) (UniProt O75469); test: Dual reporter qHTS for agonist of Pregnane X Receptor (hPXR) against the NCATS DSHEA and TCM libraries: Luminescence readout (AID 1920059)
# Chain of Nuclear receptor subfamily 1 group I member 2 (Homo sapiens) (O75469 whole entry, looked up): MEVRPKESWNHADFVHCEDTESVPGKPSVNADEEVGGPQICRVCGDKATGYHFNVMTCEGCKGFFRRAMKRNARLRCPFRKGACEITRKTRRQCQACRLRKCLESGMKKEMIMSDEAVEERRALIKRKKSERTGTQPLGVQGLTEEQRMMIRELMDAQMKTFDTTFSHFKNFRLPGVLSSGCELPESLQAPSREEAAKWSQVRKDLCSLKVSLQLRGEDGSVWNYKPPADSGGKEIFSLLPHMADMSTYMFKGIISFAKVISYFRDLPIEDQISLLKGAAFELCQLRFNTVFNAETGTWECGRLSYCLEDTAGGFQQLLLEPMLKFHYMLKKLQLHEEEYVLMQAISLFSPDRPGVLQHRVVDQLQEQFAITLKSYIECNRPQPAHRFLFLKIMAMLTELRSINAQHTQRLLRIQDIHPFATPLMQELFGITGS
# Procedure, shortened: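 hPXR-LucHepG2 cells in phenol red-free DMEM with 5% charcoal-stripped FBS, 2000 cells/well, attached 5 h, then exposed 24 h at 37C to compounds; rifampicin as positive agonist control (2.8 nM–92 uM). Luciferase luminescence read.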
# [10] = molecular target: Cytochrome P450 2D6 (Homo sapiens) (UniProt P10635); test: qHTS for inhibitors of CYP2D6 against the NCATS DSHEA and TCM libraries (AID 1919972)
# Chain of Cytochrome P450 2D6 (Homo sapiens) (P10635 whole entry, looked up): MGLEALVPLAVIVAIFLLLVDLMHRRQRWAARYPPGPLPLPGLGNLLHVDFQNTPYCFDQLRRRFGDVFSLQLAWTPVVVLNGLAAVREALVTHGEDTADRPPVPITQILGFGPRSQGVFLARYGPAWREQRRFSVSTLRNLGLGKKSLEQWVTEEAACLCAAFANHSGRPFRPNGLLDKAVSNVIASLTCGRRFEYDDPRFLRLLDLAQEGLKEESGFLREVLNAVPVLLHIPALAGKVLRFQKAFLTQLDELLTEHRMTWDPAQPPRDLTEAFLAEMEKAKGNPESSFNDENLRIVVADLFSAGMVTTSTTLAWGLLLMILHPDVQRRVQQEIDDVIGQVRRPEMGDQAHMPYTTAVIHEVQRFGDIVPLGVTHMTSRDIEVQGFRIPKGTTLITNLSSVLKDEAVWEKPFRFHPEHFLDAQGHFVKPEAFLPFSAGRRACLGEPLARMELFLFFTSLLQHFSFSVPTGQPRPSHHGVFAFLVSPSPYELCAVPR
# Procedure, shortened: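 CYP2D6 enzyme with pro-luciferin substrate in manufacturer buffer (typically 100 mM KPO4), preincubated 15 min RT with substances (most at 19.5 nM upward); NADPH regeneration system (1x) started 30–45 min RT reaction; P450-Glo luminescence read after 30 min; quinidine as intraplate control.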
smiles,measurement,setting,value
CCOC(=O)Nc1nc2ccccc2[nH]1,Potency,[1],inactive
O=C(/C=C/c1ccccc1)OCC1=CC[C@@H]2C(C(=O)O)=CO[C@@H](O[C@@H]3O[C@H](CO)[C@@H](O)[C@H](O)[C@H]3O)[C@H]12,Potency,[1],inactive
CC1(C)CC[C@]2(C(=O)O)CC[C@]3(C)C(=CCC4[C@@]5(C)C[C@@H](O)[C@H](O)C(C)(C)C5CC[C@]43C)[C@@H]2[C@@H]1O (stereo partly specified),Potency,[1],inactive
O=c1ccn([C@@H]2O[C@H](CO)[C@@H](O)[C@H]2O)c(=O)[nH]1,Potency,[1],inactive
OC[C@H]1O[C@@H](Oc2cc(O)cc(/C=C/c3ccc(O)cc3)c2)[C@H](O)[C@@H](O)[C@@H]1O,Potency,[1],inactive
Cc1cc(Nc2ncc(Cl)c(Nc3ccccc3S(=O)(=O)C(C)C)n2)c(OC(C)C)cc1C1CCNCC1,Potency,[1],inactive
Cc1c(C)c2c(c(C)c1O)CC[C@@](C)(CCC[C@H](C)CCC[C@H](C)CCCC(C)C)O2,outcome,[2],inactive
same,Potency,[3],inactive
same,Potency,[4],inactive
same,outcome,[5],inactive
same,outcome,[6],inactive
same,max response,[7],-0.537%
same,outcome,[8],inactive
same,outcome,[9],inactive
COC1=Cc2c(nc3n(c2=O)C(C)C(=O)NC3(O)C(C)C)OC=C1 (stereo unspecified),Potency,[1],inactive
C=C1CCC2C(OC(=O)C2(O)COC(C)=O)C2C(=C)C(O)CC12 (stereo unspecified),Potency,[1],inactive
C/C=C1\[C@H](O[C@@H]2O[C@H](CO)[C@@H](O)[C@H](O)[C@H]2O)OC=C(C(=O)OC)[C@H]1CC(=O)OC,Potency,[1],inactive
COc1cc(/C=C/C(=O)OC2CC(C)=C(C(=O)O)/C2=C/CO[C@@H]2O[C@H](CO)[C@@H](O)[C@H](O)[C@H]2O)ccc1O (stereo partly specified),Potency,[1],inactive
CC(=O)O[C@@H]1[C@H](O[C@@H]2O[C@H](CO)[C@@H](O)[C@H](O)[C@H]2O)[C@@H](O[C@@H]2O[C@@H](C)[C@H](O)[C@@H](O[C@@H]3O[C@H](CO)[C@@H](O)[C@H](O)[C@H]3O)[C@H]2O)[C@H](OC(=O)C23CCC4(C)C(=CCC5C6(C)CC(O)C(O[C@@H]7O[C@H](C(=O)O)[C@@H](O)[C@H](O)[C@H]7O)C(C)(C(=O)O)C6CCC54C)C2CC(C)(C)CC3O)O[C@@H]1C (stereo partly specified),redox activity (% of DA3003),[1],12.9% [at 11.5 µM]
CCCCCCc1cccc(NC(=O)[C@H](N)CCP(=O)(O)O)c1,redox activity (% of DA3003),[1],-3.89% [at 11.5 µM]
CC1=C(/C=C/C(C)=C/C=C/C(C)=C/CO)C(C)(C)CCC1,outcome,[10],inactive
same,Potency,[3],14.1 µM (active)
same,outcome,[5],inactive
same,max response,[7],0.358%
same,outcome,[8],inactive
Cc1ccc(Sc2cncc3sc(C(N)=O)cc23)cc1,Potency,[1],inactive

# — PubChem BioAssay (NCATS)
